Experimental data as given in PubChem BioAssay AID1942 (Johns Hopkins Ion Channel Center, 2009).
Out of some 2,400 compounds screened, about 580 (24%) were called active. These entries were drawn from the full list. A number with no mark means an inactive call.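 The calls were made as follows: active = activity change at or above the mean plus 3 SD of buffer wells without dofetilide, per plate; inactive = the rest.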

The compounds below were run against Potassium voltage-gated channel subfamily KQT member 2 (Rattus norvegicus) (UniProt O88943) (assay: rat KCNQ2 channel activation by compounds alone, confirmation, counter-screen for hERG block protector project, cell-based, CHO, FluxOR thallium flux (AID 1942;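 also: normalized value minus buffer-control mean plus three SD of buffer wells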)). Details: CHO-KCNQ2 cells, FluxOR thallium flux fluorescence; at 10 µM; active compounds read high.
Sequence of Potassium voltage-gated channel subfamily KQT member 2 (Rattus norvegicus) (O88943 whole entry, looked up): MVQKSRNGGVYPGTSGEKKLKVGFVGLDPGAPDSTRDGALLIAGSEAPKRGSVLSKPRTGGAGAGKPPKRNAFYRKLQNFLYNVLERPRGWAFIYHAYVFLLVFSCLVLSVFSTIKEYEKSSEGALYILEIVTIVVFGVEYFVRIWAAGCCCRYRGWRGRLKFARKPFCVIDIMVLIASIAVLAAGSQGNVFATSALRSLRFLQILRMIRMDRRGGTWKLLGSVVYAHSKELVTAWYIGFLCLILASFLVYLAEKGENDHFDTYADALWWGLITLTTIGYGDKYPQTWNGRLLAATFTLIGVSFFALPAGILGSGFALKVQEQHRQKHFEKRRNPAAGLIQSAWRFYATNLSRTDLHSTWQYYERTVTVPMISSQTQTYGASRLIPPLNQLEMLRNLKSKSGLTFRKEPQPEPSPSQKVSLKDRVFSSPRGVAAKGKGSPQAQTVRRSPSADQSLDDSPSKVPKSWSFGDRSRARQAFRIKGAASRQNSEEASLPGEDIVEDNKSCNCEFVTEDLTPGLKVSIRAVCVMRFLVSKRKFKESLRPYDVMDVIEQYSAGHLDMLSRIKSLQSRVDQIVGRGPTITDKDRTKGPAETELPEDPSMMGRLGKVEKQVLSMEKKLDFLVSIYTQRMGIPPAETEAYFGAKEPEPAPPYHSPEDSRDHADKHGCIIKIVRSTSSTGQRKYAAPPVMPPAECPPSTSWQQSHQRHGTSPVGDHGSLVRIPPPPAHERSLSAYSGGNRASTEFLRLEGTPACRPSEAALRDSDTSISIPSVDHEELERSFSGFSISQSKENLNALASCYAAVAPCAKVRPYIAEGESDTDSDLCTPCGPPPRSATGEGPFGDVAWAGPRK
`Cc1cc([N+](=O)[O-])ccc1-c1ccc(C2Nc3ccccc3C(=O)N2O)o1` (configuration not stated) was tested, and the activity change, less the hit threshold was -3.8%. Work on `CCOC(=O)C1CCCN(C(=S)NC(=O)/C=C/c2ccc(F)cc2)C1` (configuration not stated) yielded an activity change, less the hit threshold of -20.7%. `Cc1ccc(/C=N/NC(=O)c2cc(-c3ccncc3)nc3ccccc23)o1` was tested, and the activity change, less the hit threshold was -26.9%. For `CC1CCN(C(=S)NC(=O)c2cccc([N+](=O)[O-])c2)CC1`, the activity change, less the hit threshold was 5.8% (active). `CC(=O)c1sc(-c2ccc(F)cc2)cc1NS(=O)(=O)c1ccc(C)cc1` showed an activity change, less the hit threshold of -14.9%. `Cc1ccnc(SCCn2c(N3CC(C)OC(C)C3)nc3c2c(=O)n(C)c(=O)n3C)n1` (configuration not stated) was tested, and the activity change, less the hit threshold was -16.5%. In the case of `Cn1c(/N=C/c2c(O)ccc3ccccc23)nc2ccccc21`, the activity change, less the hit threshold is reported as -14.8%. `COc1ccc(CC(=O)Nc2ccccc2Oc2ccccc2)cc1` gave an activity change, less the hit threshold of -0.3%. For `COC(=O)c1sccc1NC(=S)NCc1ccc(Cl)cc1`, the activity change, less the hit threshold was 3.3% (active). With `COc1ccc2nc(N3CCCCC3)c(/C=C3\SC(=S)NC3=O)cc2c1` the activity change, less the hit threshold was -17.9%. In the case of `CCC1CCCCN1C(=S)NC(=O)c1ccc([N+](=O)[O-])cc1` (configuration not stated), the activity change, less the hit threshold is reported as 32.5% (active). `CCc1nnc(NC(=O)C2CCCCN2S(=O)(=O)c2ccccc2)s1` (configuration not stated) gave an activity change, less the hit threshold of -11.7%. Compound `CSc1nc2ccc(S(=O)(=O)N3CCc4ccccc43)cc2s1` has an activity change, less the hit threshold of -21.8%. For `O=C(NCC(c1cccs1)N1CCOCC1)c1cc(S(=O)(=O)N2CCOCC2)ccc1F` (configuration not stated), the activity change, less the hit threshold was -15.4%. With `CCC(=O)c1cc2c(C)cc(=O)oc2c(C)c1O` the activity change, less the hit threshold was -12.6%. In the case of `O=C(O)Cc1sc(-c2ccc(Cl)cc2)nc1-c1ccccc1`, the activity change, less the hit threshold is reported as -19.7%. With `COc1cccc(C2C3=C(N=c4s/c(=C\c5ccc(OCC(=O)O)cc5)c(=O)n42)c2ccccc2CC3)c1` (configuration not stated) the activity change, less the hit threshold was -38.5%. For `CC(=O)NCCc1nc2cc(NC(=O)c3ccc(Cl)cc3)ccc2n1C`, the activity change, less the hit threshold was -14.1%. For `COc1cccc(OCC(=O)NNC(=O)C(=O)Nc2cccc(C)c2)c1`, the activity change, less the hit threshold was 33.1% (active). In the case of `CCC1(c2ccc(Cl)cc2)NC(=S)N(c2ccc(C)c(C)c2)N1` (configuration not stated), the activity change, less the hit threshold is reported as 101% (active). `CC1CCN(c2ccccc2NC(=S)NC(=O)c2ccco2)CC1` gave an activity change, less the hit threshold of -14.3%. `CC(C)C(=O)N(c1ccc(F)cc1)C1C=CS(=O)(=O)C1` (configuration not stated) gave an activity change, less the hit threshold of -12.6%. With `Cc1ccc(Nc2cc(C)nn2-c2nc(C)cc(=O)[nH]2)cc1` the activity change, less the hit threshold was 68.6% (active). `CC(C)Sc1nc2ccccc2n2cnnc12` was tested, and the activity change, less the hit threshold was -12.8%. `N#CC(=C1SC=CS1)c1nc(-c2ccccc2)cs1` showed an activity change, less the hit threshold of -21.5%. `Cc1ccc(Cc2c[nH]c(=S)s2)cc1` was tested, and the activity change, less the hit threshold was 52.8% (active). `O=c1c2c3c(sc2[nH]c(=S)n1Cc1ccco1)CCC3` was tested, and the activity change, less the hit threshold was 26.9% (active). `O=C(COc1ccccc1)Nc1ccc(S(=O)(=O)Nc2ccccn2)cc1` was tested, and the activity change, less the hit threshold was -14.4%. For `Cc1occc1C(=O)NNC(=S)NC(=O)COc1ccc(Cl)cc1Cl`, the activity change, less the hit threshold was 64.9% (active). `O=C(CN1C(=O)S/C(=C\c2cc(Cl)c(O)c(Cl)c2)C1=O)Nc1ccccc1` showed an activity change, less the hit threshold of -30.2%. With `COc1cc(C2c3c(n[nH]c3C)C(=O)N2c2ccc(C)cc2)ccc1O` (configuration not stated) the activity change, less the hit threshold was -19.5%. In the case of `COc1ccccc1C(=O)NNC(=O)C(=O)Nc1ccc(C)cc1`, the activity change, less the hit threshold is reported as 132% (active).
